Screening results as filed in PubChem.
Glioma ERSR ind: qHTS for Inducers of the Endoplasmic Reticulum Stress Response (ERSR) in Human Glioma: qHTS; U87-MG GRP78 promoter luciferase reporter, 16 h; Potency, µM, for the others: at the top dose activation, actives largely listed as activators; hit rate 0.02% among 420,000; active = well fitted activation curve with a large enough effect; also: potency is read from the fitted curve at half-maximal effect; series mostly up to about 76 µM; % of control where 0% means no effect; nearly all actives have a fitted effect of over 35% in size
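Stably transfected U87-MG glioma cells carrying a GRP78-based luciferase sensor; 16 h compound incubation. Luminescence end-point read 10 min after Bright-Glo addition at room temperature.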
TRHR agonist: qHTS for Small Molecule Agonists and Allosteric Enhancers of Human TRH Receptor: Primary Screen for Agonists; Thyrotropin-releasing hormone receptor (Homo sapiens), P34981; AID 493084, 2011; activation, % at 2 µM; TRHR cells, calcium flux fluo-8, FDSS agonist mode; hit rate 0.18% among 360,000; also: 0% is about no effect
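Read-out: compound-evoked intracellular calcium rise in TRHR cells, fluo-8 dye, kinetic FDSS fluorescence at 1 s/cycle following a 10-cycle baseline. Cells cultured overnight before dye loading (30 min–1.5 h, RT).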
D1 ag: Allosteric Agonists of the Human D1 Dopamine Receptor: qHTS. D(1A) dopamine receptor (Homo sapiens), P21728. HEK293 T-REx D1 cells, calcium flux, agonist mode. activation, % at 2 µM. hit rate 1% among 360,000; also: 0% is about no effect
Target sequence (P21728 whole entry, looked up): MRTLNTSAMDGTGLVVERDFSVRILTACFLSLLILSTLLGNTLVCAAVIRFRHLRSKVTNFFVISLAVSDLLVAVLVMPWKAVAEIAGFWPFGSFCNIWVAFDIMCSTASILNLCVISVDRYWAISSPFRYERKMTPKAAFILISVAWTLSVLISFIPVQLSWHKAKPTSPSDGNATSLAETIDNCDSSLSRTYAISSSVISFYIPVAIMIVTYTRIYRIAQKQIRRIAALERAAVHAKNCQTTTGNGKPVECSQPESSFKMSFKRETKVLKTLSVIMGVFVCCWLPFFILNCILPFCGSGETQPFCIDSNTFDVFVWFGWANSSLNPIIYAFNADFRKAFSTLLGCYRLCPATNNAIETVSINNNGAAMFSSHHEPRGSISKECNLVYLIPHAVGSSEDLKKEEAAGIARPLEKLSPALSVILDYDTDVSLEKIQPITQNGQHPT
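Inducible HEK293 T-REx D1 cells, force-coupled to calcium signalling, were plated at 4000 cells/well with tetracycline and held overnight at 30 C. After no-wash calcium dye loading, compound-evoked calcium rise over 180 s flagged agonists.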
TRHR enhancer: qHTS for Small Molecule Agonists and Allosteric Enhancers of Human TRH Receptor: Primary Screen for Enhancers; AID 493056, 2011; TRHR cells, fluo-8 calcium fluorescence, EC20 TRH enhancement; hit rate 0.66% among 360,000; enhancement, % at 2 µM; Thyrotropin-releasing hormone receptor (Homo sapiens), P34981; in the data active = enhancement above about 30%; also: 0% is about no effect
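TRHR-expressing cells loaded with fluo-8 calcium dye were read kinetically (ex 480/em 530) during compound addition, then stimulated with an EC20 of TRH (10 nM final). Enhancement of the Gq-mediated intracellular calcium response was scored.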
D1 antagonist: Antagonist of Human D 1 Dopamine Receptor: qHTS; activity change, negative = inhibition, % at 10 µM; AID 504652, 2011; D(1A) dopamine receptor (Homo sapiens), P21728; HEK293 TREx D1 cells, calcium flux, dopamine EC80; hits give low values; hit rate 3.2% among 360,000; in the data active = activity change below about -30%; also: % is scaled to controls: 0 for no effect and ±100 for the full control effect
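Allosteric or orthosteric antagonism assessed as attenuation of the calcium response to EC80 dopamine, added 180 s after compound, in induced HEK293 Trex D1 cells loaded with no-wash calcium dye.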
D1 PAM: Potentiators of Human D1 Dopamine Receptor: qHTS; HEK293 TREx D1 cells, calcium flux, dopamine EC20 potentiation; D(1A) dopamine receptor (Homo sapiens), P21728; AID 504651, 2011; hit rate 0.036% among 360,000; potentiation, % at 10 µM; in the data active = potentiation above about 30%; also: 0% is about no effect
The depositor's hits bear a star. Rows were chosen to be rich in hits. Some 4% of all compounds tested hit in one or more screens of this group. Rule as the data show it, unless noted: active = activation above about 30%; inactive = the rest.

CC(=O)Nc1cccc(C(=O)NCc2ccc3c(c2)CCN3C(C)=O)c1 was read as Glioma ERSR ind -1%, TRHR agonist 1, D1 ag 1, TRHR enhancer -1, D1 antagonist -7 and D1 PAM 0.
Screening O=C(/C=C/c1ccccc1)CC(O)(c1ccccc1)C(F)(F)F (configuration not stated) returned Glioma ERSR ind inconclusive, TRHR agonist -1, D1 ag 2, TRHR enhancer -1, D1 antagonist -5 and D1 PAM -8.
Screening S=C(Nc1ccccc1Cl)N1CCN(c2ccccn2)CC1 returned Glioma ERSR ind 1%, TRHR agonist 0, D1 ag 2, TRHR enhancer -9, D1 antagonist -32* and D1 PAM -6.
For Cc1ccc(C2C3=C(CCCC3=O)OC3=C2C(=O)CCC3)cc1 the results were Glioma ERSR ind -1%, TRHR agonist -1, D1 ag 3, TRHR enhancer 40*, D1 antagonist 0 and D1 PAM 1.
Screening COc1cc(C(=O)NNC(=S)NC(=O)c2ccc(F)cc2)cc(OC)c1OC returned Glioma ERSR ind 1%, TRHR agonist 0, D1 ag 44*, TRHR enhancer 8, D1 antagonist -4 and D1 PAM -3.
CC(=O)c1cc2c(cc1N/C(=N/S(=O)(=O)c1ccc(C)cc1)c1ccccc1)OCO2 was read as Glioma ERSR ind -5%, TRHR agonist 0, D1 ag 1, TRHR enhancer -2, D1 antagonist 1 and D1 PAM -3.
Screening Cc1cc(C)c2sc(NC(=O)C3=COCCO3)nc2c1 returned Glioma ERSR ind 2%, TRHR agonist 0, D1 ag 0, TRHR enhancer 2, D1 antagonist -34* and D1 PAM 13.
`CC(C)(C)c1ccc(NC(=O)c2ccsc2)cc1` gave Glioma ERSR ind -9%, TRHR agonist 0, D1 ag -1, TRHR enhancer -4, D1 antagonist -31* and D1 PAM -4.
For CN1CCCC(CC2c3ccccc3Sc3ccccc32)C1 (configuration not stated) the results were Glioma ERSR ind -2%, TRHR agonist 5, D1 ag 53*, TRHR enhancer -1, D1 antagonist -41* and D1 PAM -1.
`Fc1ccc(-n2cc(-c3ccccc3)c3c(NCCc4ccccc4)ncnc32)cc1` gave Glioma ERSR ind -2%, TRHR agonist 1, D1 ag 0, TRHR enhancer 1, D1 antagonist 28 and D1 PAM 4.
`Cc1ccccc1N1C(=O)C(Cl)=C(N2CCOCC2)C1=O` gave Glioma ERSR ind -2%, TRHR agonist 0, D1 ag 1, TRHR enhancer -3, D1 antagonist -45* and D1 PAM -3.
`Cc1cccc(NC(=S)N(CCN2CCOCC2)Cc2cc3cc4c(cc3[nH]c2=O)OCCO4)c1` gave Glioma ERSR ind -2%, TRHR agonist -1, D1 ag 3, TRHR enhancer 34*, D1 antagonist 1 and D1 PAM -6.
CC(=O)c1cccc(N(CC(=O)Nc2ccccc2C(=O)N2CCCC2)S(C)(=O)=O)c1 was read as Glioma ERSR ind -3%, TRHR agonist 0, D1 ag 5, TRHR enhancer 55*, D1 antagonist -9 and D1 PAM -1.
For COc1ccc(CSc2n[nH]c(C)n2)cc1Br the results were Glioma ERSR ind 2%, TRHR agonist 7, D1 ag 6, TRHR enhancer 25, D1 antagonist -12 and D1 PAM -6.
For Cc1ccc(C)c(NC(=O)CCc2ccc(S(=O)(=O)NC3CCCCC3)cc2)c1 the results were Glioma ERSR ind -6%, TRHR agonist 0, D1 ag 4, TRHR enhancer -2, D1 antagonist -8 and D1 PAM -5.
`COC(=O)COc1nsnc1N1CCOCC1` gave Glioma ERSR ind -2%, TRHR agonist 0, D1 ag 1, TRHR enhancer -1, D1 antagonist -60* and D1 PAM -6.
`Cc1cnc(C(=O)OCC(=O)c2ccc(F)c(F)c2)cn1` gave Glioma ERSR ind -6%, TRHR agonist 0, D1 ag 1, TRHR enhancer -1, D1 antagonist 22 and D1 PAM -6.
For Cc1ccc(CNCc2cc(Cl)ccc2O)cc1 the results were Glioma ERSR ind -1%, TRHR agonist 1, D1 ag 60*, TRHR enhancer 1, D1 antagonist 2 and D1 PAM 0.
Screening NCC12CC3CC(C1)CC(c1ccc(Br)cc1)(C3)C2 returned Glioma ERSR ind -11%, TRHR agonist 9, D1 ag 25, TRHR enhancer 2, D1 antagonist 15 and D1 PAM 1.
O=C(NCc1ccco1)c1sc(=S)n2c1[nH]c(=O)c1ccccc12 was read as Glioma ERSR ind -2%, TRHR agonist 8, D1 ag 49*, TRHR enhancer 2, D1 antagonist -28 and D1 PAM -8.
`O=S(=O)(Nc1cc(Cl)ccc1-n1cncn1)c1ccc(F)cc1` gave Glioma ERSR ind -5%, TRHR agonist 1, D1 ag 4, TRHR enhancer -3, D1 antagonist -1 and D1 PAM -1.
`COc1ccc(S(=O)(=O)N2CCCCC2)cc1NC(=O)C1CCCC1` gave Glioma ERSR ind -2%, TRHR agonist -1, D1 ag 0, TRHR enhancer 7, D1 antagonist 8 and D1 PAM 7.
For CCOc1nc(N=C(N)N)nc2c(C)cccc12 the results were Glioma ERSR ind -8%, TRHR agonist 0, D1 ag 2, TRHR enhancer 13, D1 antagonist 9 and D1 PAM -2.
Screening Cc1cc(C)c(OCCN(C)C)c(Cl)c1 returned Glioma ERSR ind -3%, TRHR agonist 0, D1 ag 0, TRHR enhancer -4, D1 antagonist -38* and D1 PAM 0.
Screening CCOC(=O)C1=C(C)NC(C)=C(C(=O)OCC)C1C(=O)OCC(=O)N(C)C returned Glioma ERSR ind -4%, TRHR agonist 0, D1 ag 0, TRHR enhancer 17, D1 antagonist -60* and D1 PAM -2.
